The record followed here is PubChem BioAssay (Tox21).

A number with no mark means an inactive call. Unless noted, the call rests on the fitted dose curve; in most records, active means well fitted cell-killing curve with a large enough effect in the repeat runs; inconclusive means weak or mixed curves; inactive means flat fitted curve, though single readings scatter. Records with an inconclusive call do not appear.
On the % scale 0 is the no-effect control and ±100 the full control effect.

Estrogen receptor (Homo sapiens), sequence (P03372 whole entry, looked up): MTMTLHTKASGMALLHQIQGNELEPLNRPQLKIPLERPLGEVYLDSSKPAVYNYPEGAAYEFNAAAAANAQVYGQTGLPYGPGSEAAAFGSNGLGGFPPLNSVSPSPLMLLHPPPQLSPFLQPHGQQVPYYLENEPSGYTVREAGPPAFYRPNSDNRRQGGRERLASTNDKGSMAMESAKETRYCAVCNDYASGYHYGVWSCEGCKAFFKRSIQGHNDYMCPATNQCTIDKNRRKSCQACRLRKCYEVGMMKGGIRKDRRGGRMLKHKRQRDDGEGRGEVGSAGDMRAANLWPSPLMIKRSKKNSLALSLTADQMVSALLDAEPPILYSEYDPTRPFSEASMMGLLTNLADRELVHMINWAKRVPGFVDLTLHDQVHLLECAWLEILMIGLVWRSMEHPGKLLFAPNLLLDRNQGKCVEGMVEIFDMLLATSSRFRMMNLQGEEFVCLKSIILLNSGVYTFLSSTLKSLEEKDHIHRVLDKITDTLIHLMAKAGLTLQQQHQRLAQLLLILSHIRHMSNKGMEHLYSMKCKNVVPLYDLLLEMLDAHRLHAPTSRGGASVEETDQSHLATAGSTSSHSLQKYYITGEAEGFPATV

Test system in one assay: not listed separately
The assay is described as follows: qHTS assay to identify small molecule antagonists of the estrogen receptor beta (ER-beta) signaling pathway - cell viability counter screen (AID 1259382). Further: nearly all actives have a fitted effect of over 55% in size. As to conditions: ER-beta-UAS-bla HEK293T viability, CellTiter-Glo luminescence, 16 h; series mostly up to 92.4 µM; activity change, negative = cytotoxicity: at the top concentration. The essentials: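 Agonist-stimulated (1nM E2) ER-beta-UAS-bla HEK293T cells are incubated with library compounds for 16 hr at 37C. Cell viability is then assessed in the reporter-assay wells by adding CellTiter-Glo and reading luminescence after 30 min.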
For orientation: In qHTS, concentration-response curves come from the screen itself.
As to `C[C@H](CN1CCOCC1)C(C(=O)N1CCCC1)(c1ccccc1)c1ccccc1`, the “activity change, negative = cytotoxicity” value is -19.3%.

Take `COC[C@@H](NC(C)=O)C(=O)NCc1ccccc1`: the “activity change, negative = cytotoxicity” value is -0.602% [at 42.5 µM]. Still for that read-out and setting: the figure for `CC[C@@H](CO)NC(=O)[C@@H]1C=C2c3cccc4[nH]cc(c34)C[C@H]2N(C)C1` is -1.36% [at 42.5 µM]; for `CC[C@@H](CO)NC(=O)[C@@H]1C=C2c3cccc4c3c(cn4C)C[C@H]2N(C)C1` it is 1.89% [at 42.5 µM]. As for `O=C(Cl)OCc1ccccc1`, the “activity change, negative = cytotoxicity” value is 5.01%. Same read-out and setting: for `CCN[C@@H](C)Cc1ccccc1` the value was 1.47%. On the same count and under the same terms, the figure for `Clc1nc(Cl)nc(Nc2ccccc2Cl)n1` is 11.8%. For `CC(Cc1ccccc1)NCCCCl` (configuration not stated), the “activity change, negative = cytotoxicity” value is -9.33% [at 42.5 µM].

With `Clc1cc2c(cc1Cl)Oc1cc(Cl)c(Cl)cc1O2`, the activity change, negative = cytotoxicity was -1.8% [at 0.349 µM]. Regarding `CCNc1nc(Cl)nc(NC(C)(C)C)n1`, the “activity change, negative = cytotoxicity” value was 2.96%. Same read-out and setting: the figure for `CC(C)(C1CCC(O)CC1)C1CCC(O)CC1` (configuration not stated) is -3.69%; for `C=CCc1cc(OC)c2c(c1)OCO2` it is 7.09%. The same measure, in the same setting: for `CC(C)N(Cc1ccccc1)C(=O)C(C)(C)C` the value was 2.82%. `Cc1cc(OC(=O)N(C)C)nn1C(=O)N(C)C`: the “activity change, negative = cytotoxicity” value was -0.302%. On the same count and under the same terms, the figure for `CCC1(c2ccccc2)CCC(=O)NC1=O` (configuration not stated) is 4.48% [at 42.5 µM]; for `CN(C)C(=O)Oc1cc(OC(=O)N(C)C)cc(C(O)CNC(C)(C)C)c1` (configuration not stated) it is 4.78% [at 42.5 µM]. On the same count and under the same terms, for `OP(O)c1ccccc1` the value was -0.32%.

With `CCC(C)(C#N)N=NC(C)(C#N)CC` (configuration not stated), the “activity change, negative = cytotoxicity” value was 3.64%. On the same count and under the same terms, the figure for `OCC(Cl)CCl` (configuration not stated) is 7.26%. Same read-out and setting: the figure for `O=C(Cl)C(Cl)(Cl)Cl` is -0.431%; for `N#CN` it is -0.542% [at 240 µM]. On the same count and under the same terms, the figure for `COc1ccc(C=O)cc1O` is -7.35%; for `O=C(NC(O)C(Cl)(Cl)Cl)NC(O)C(Cl)(Cl)Cl` (configuration not stated) it is 18.4% [at 42.5 µM]. Take `CCC(CC)(CNC(=O)CCCO)c1cccc(OC)c1`: the “activity change, negative = cytotoxicity” value is 10.9% [at 42.5 µM]. Same read-out and setting: for `CN(C)CCc1c[nH]c2cccc(OP(=O)(O)O)c12` the value was 7.92%.

Take `BrCC1CO1` (configuration not stated): the “activity change, negative = cytotoxicity” value is 4.82%. Turning to `C[N+]1(C)CCCCC1`, the “activity change, negative = cytotoxicity” value is 1.84%. The same measure, in the same setting: for `CCN(CC)C1CCCCC1` the value was -0.128%; for `CCCOC(=O)c1cncn1C(C)c1ccccc1` (configuration not stated), 0.527% [at 42.5 µM].

For `C=CC(=O)OCCN(C)C`, the “activity change, negative = cytotoxicity” value is -0.24%.

Another assay concerns the target Estrogen receptor (Homo sapiens) (UniProt P03372). The assay is described as follows: qHTS assay to identify small molecule agonists of the estrogen receptor alpha (ER-alpha) signaling pathway in the presence of an antagonist (AID 1259383; calls by dose curve; further: top concentration of the series differs between compounds; nearly all actives have a fitted effect of over 15% in size). Particulars: VM7Luc4E2 cells, ERE-luciferase, +ICI-182,780, 22 h; series mostly up to 92.4 µM; activation: at the top concentration. The essentials:
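Using VM7Luc4E2 cells seeded 24hr before treatment, antagonist ICI-182,780 (10.0nM final) was added, followed by compounds at 15 concentrations. Plates incubated 22hr; ONE-Glo luminescence quantified reporter activity.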
Take `C[C@H](CN1CCOCC1)C(C(=O)N1CCCC1)(c1ccccc1)c1ccccc1`: the “activation” value is -2.68%. As for `CC[C@@H](CO)NC(=O)[C@@H]1C=C2c3cccc4[nH]cc(c34)C[C@H]2N(C)C1`, the “activation” value is 0.523% [at 42.5 µM]. The same measure, in the same setting: for `CC[C@@H](CO)NC(=O)[C@@H]1C=C2c3cccc4c3c(cn4C)C[C@H]2N(C)C1` the value was -0.859% [at 42.5 µM]. In the case of `O=C(Cl)OCc1ccccc1`, the “activation” value is -0.467%. As for `CCN[C@@H](C)Cc1ccccc1`, the “activation” value is 1.1%. On to `CCOC1Oc2ccc(OS(C)(=O)=O)cc2C1(C)C` (configuration not stated), for which the “activation” value was 9.88%.

As to `Clc1nc(Cl)nc(Nc2ccccc2Cl)n1`, the “activation” value was -0.818%. Still for that read-out and setting: the figure for `CC(Cc1ccccc1)NCCCCl` (configuration not stated) is 1.05% [at 42.5 µM]; for `Clc1cc2c(cc1Cl)Oc1cc(Cl)c(Cl)cc1O2` it is -1.56% [at 0.349 µM]; for `CC(C)(C1CCC(O)CC1)C1CCC(O)CC1` (configuration not stated) it is -0.0553%.

`Cc1cc(OC(=O)N(C)C)nn1C(=O)N(C)C`: the “activation” value is -0.769%. The same measure, in the same setting: the figure for `CCC1(c2ccccc2)CCC(=O)NC1=O` (configuration not stated) is -0.674% [at 42.5 µM]; for `CN(C)C(=O)Oc1cc(OC(=O)N(C)C)cc(C(O)CNC(C)(C)C)c1` (configuration not stated) it is -2.67% [at 42.5 µM]; for `N[C@@H]1C[C@H]1c1ccccc1` it is 1.45% [at 42.5 µM].

In the case of `O=C/C=C/c1ccco1`, the “activation” value was -1.74%. Still for that read-out and setting: the figure for `OP(O)c1ccccc1` is -0.0713%; for `CCC(C)(C#N)N=NC(C)(C#N)CC` (configuration not stated) it is 0.136%; for `OCC(Cl)CCl` (configuration not stated) it is 0.287%. On the same count and under the same terms, for `O=C(Cl)C(Cl)(Cl)Cl` the value was 0.245%; for `N#CN`, -0.959% [at 240 µM]. The same measure, in the same setting: the figure for `COc1ccc(C=O)cc1O` is -3.14%. Turning to `O=C(NC(O)C(Cl)(Cl)Cl)NC(O)C(Cl)(Cl)Cl` (configuration not stated), the “activation” value was 0.512% [at 42.5 µM]. Still for that read-out and setting: for `CCC(CC)(CNC(=O)CCCO)c1cccc(OC)c1` the value was -0.515% [at 42.5 µM]; for `CN(C)CCc1c[nH]c2cccc(OP(=O)(O)O)c12`, -1.21%; for `BrCC1CO1` (configuration not stated), -1.27%. Regarding `CCN(CC)C1CCCCC1`, the “activation” value was -1.72%.

Regarding `CCCOC(=O)c1cncn1C(C)c1ccccc1` (configuration not stated), the “activation” value was -0.651% [at 42.5 µM].
